Experimental data reported in PubChem BioAssay AID1117361 (Southern Research Institute, 2015).
Hit rate of the full screen: of about 3,600 compounds, about 900 (25%) were called active. How the calls were made is not given here. These entries were drawn from the full list. Entries with a potency or affinity are not part of this list.

Each compound was assayed against Protein Tat (Human immunodeficiency virus type 1 group M subtype B (isolate HXB2)) (UniProt P04608) (assay: HIV-1 Tat–TAR interaction blockers – biochemical, fluorescence polarization, FAM-labeled TAR RNA, counter-screen for Vif-APOBEC3G degradation inhibitor project, dose response (AID 1117361)). Settings: Tat-TAR RNA binding; series mostly up to 100 µM.

Row | Compound | outcome
1 | O=C(NCc1ccc(F)cc1)C1CCCN1C(=O)NCc1ccccc1 (stereo not given) | inactive
2 | CCCC(c1nnnn1CC(=O)OCC)N(Cc1cc2c(C)cc(C)cc2[nH]c1=O)C1CCCC1 (stereo not given) | inactive
3 | O=C(c1ccco1)N1CCN=C1SCc1ccccc1F | inactive
4 | Cc1ccccc1S(=O)(=O)Cc1ccc(C(=O)NCCCN2CCC(C)CC2)o1 | inactive
5 | O=C(CCCCl)Nc1nc(-c2ccc3c(c2)OCCO3)cs1 | inactive
6 | CN(C)C(=O)c1cc(Cl)ccc1Sc1cc(Cl)ccc1Cl | inactive
7 | COC(C[C@H]1O[C@@H]1[C@@H](O)COCc1ccccc1)OC | inactive
8 | N#Cc1nc(Cc2cccc3ccccc23)oc1NCc1ccc(F)cc1 | inactive
9 | Cc1nc(C(=O)N(C)C)nn1-c1cc(Cl)cc(Cl)c1 | inactive
10 | CCC(=O)Nc1nc2ccc(NC(C)=O)cc2s1 | inactive
11 | CC(C)c1ccccc1N1CC(C(=O)O)CC1=O (stereo not given) | inactive
12 | COc1cc(C2C(C(=O)c3ccco3)=C(O)C(=O)N2c2cc(C)on2)cc(Br)c1O (stereo not given) | inactive
13 | COc1ccc(/C(O)=C2/C(=O)C(=O)N(c3ccccn3)C2c2ccc(F)cc2)cc1 (stereo not given) | inactive
14 | O=C(C1CCCC1)N1CCCC(Nc2ccc(F)cc2)C1 (stereo not given) | inactive
15 | O=C(c1cc(-c2cccs2)on1)N1CCCCC1 | inactive
16 | COc1ccccc1N1CCN(C(=O)c2cc(-c3cccs3)on2)CC1 | inactive
17 | COc1cccc2sc(N(C)c3ccccc3)nc12 | inactive
18 | CC1CCN(S(=O)(=O)c2cc(Br)cc(C(=O)NC3=NCCS3)c2)CC1 | inactive
19 | C=CCNC(=O)c1ccncc1 | inactive
20 | COc1cc(/C=N/NC(=O)c2ccc(NS(=O)(=O)c3cccs3)cc2)cc(OC)c1O | inactive
21 | CCn1cc(C(=O)N2CCOCC2)c(=O)c2cc(S(=O)(=O)N(C)C3CCCCC3)ccc21 | inactive
22 | CSc1cccc(NC(=O)C(C)C)c1 | inactive
23 | CSc1cccc(NC(=O)CN(c2cc(C)ccc2C)S(C)(=O)=O)c1 | inactive

Row | Compound | outcome
24 | CCOC(=O)C1CCN(C(=O)c2ccc(Cl)c(S(=O)(=O)N3CCOCC3)c2)CC1 | inactive
25 | O=C(N/N=C/c1ccc(F)cc1)c1ccc(Br)cc1 | inactive
26 | CSCC[C@H](NC(=O)NCc1ccccc1F)C(=O)O | inactive
27 | COc1ccc(NC(=O)c2cccnc2C(=O)O)c(OC)c1 | inactive
28 | O=C(O)c1ccccc1NS(=O)(=O)c1ccccc1C(F)(F)F | inactive
29 | Cc1cc(=O)[nH]c2c1c(C)nn2C1CCCC1 | inactive
30 | Cc1ccc2c(c1)c(=O)c1c3n2CCN(C(=O)CCl)C3CC1 (stereo not given) | inactive
31 | O=C(COC(=O)c1ccccc1OC(F)F)Nc1ccc2[nH]c(=O)[nH]c2c1 | inactive
32 | CCN(CC)C(=O)c1sc(NC(=O)c2ccc(Br)o2)c(C(=O)OC)c1C | inactive
33 | C=CCNC(=O)c1ccccc1Cl | inactive
34 | CCc1c(C(=O)NCc2ccccc2Cl)[nH]c(C)c1C(C)=O | inactive
35 | Nc1ccc(Sc2cc(Cl)nc(N)n2)cc1 | inactive
36 | O=C(CSc1nc(N2CCCCC2)nc(N2CCCCC2)n1)N1CCc2ccccc21 | inactive
37 | O=C(Cn1ccc([N+](=O)[O-])n1)N1CCCc2ccccc21 | inactive
38 | CCCCNC(=O)CN1C(=O)CSc2ccc(S(=O)(=O)N3CCOCC3)cc21 | inactive
39 | CO/N=C/C(=N\Nc1ccc(OC)cc1)C(=O)c1ccc(OC)cc1 | inactive
40 | COc1ccc(C(=O)C2CCCN(C(=O)c3cnsn3)C2)c(C)c1 (stereo not given) | inactive
41 | CC(=O)c1ccc(-c2nnc(CCC(=O)N(C)Cc3c(C)nc4ccccn34)o2)s1 | inactive
42 | CN(C(=O)CSc1ncnc2sccc12)C1CCCCC1 | inactive
43 | O=C(/C=C/c1ccccc1)NC(NC(=S)Nc1cc(Cl)ccc1Cl)C(Cl)(Cl)Cl (stereo not given) | inactive
44 | COC(=O)c1cccc(NC(=O)c2cccc(OC)c2)c1 | inactive
45 | O=C(O)c1cccc(NCc2ccncc2)c1 | inactive
46 | COC(=O)c1ccc(NC(=O)COc2cccc(-n3cnnn3)c2)cc1 | inactive

Row | Compound | outcome
47 | CC(=O)Nc1ccc2c(c1)Cc1cc(N3C(=O)C=CC3=O)ccc1-2 | inactive
48 | CCOc1ccc(C2=[N+]([O-])C(C)(C)N(O)C2(C)C)cc1 | inactive
49 | CCCCn1nnc(NC(=O)c2ccc(-c3cccc(Cl)c3)o2)n1 | inactive
50 | CC1(C)CC(=O)c2cc(OCC(=O)NCc3cccnc3)ccc2O1 | inactive
51 | CCOC(=O)/C(=C/c1c2ccccc2cc2ccccc12)NC(=O)c1ccccc1 | inactive
52 | CCOC(=O)/C(=C\c1ccccc1)NC(=O)c1ccccc1 | inactive
53 | COc1ccc(S(=O)(=O)NCc2ccccn2)cc1 | inactive
54 | Cc1cccc(C)c1NS(=O)(=O)c1c(C)[nH]c(=O)[nH]c1=O | inactive
55 | COc1ccc(CNc2ncnc(N)n2)cc1 | inactive
56 | CC(C)CC(NC(=O)CCl)c1ccccc1 (stereo not given) | inactive
57 | CCCC(=O)Nc1ccccc1NC(C)=O | inactive
58 | CCN(CC)C(=O)CSCC(=O)Nc1ccccc1 | inactive
59 | CCOC(=O)c1ccc(NC(=O)CSc2nnc(Cc3cccs3)n2C)cc1 | inactive
60 | O=C(c1c(F)cccc1F)N(Cc1ccccn1)C1CCCC1 | inactive
61 | O=C(CCn1c(=O)c2ccccc2n(CC(=O)NCCC2=CCCCC2)c1=O)NCc1ccco1 | inactive
62 | O=C(NCCc1ccc(Cl)cc1)C1CCN(C(=O)c2sccc2-n2cccc2)CC1 | inactive
63 | COc1cc(C(O)P(=O)(OCC(C)C)OCC(C)C)cc(OC)c1OC (stereo not given) | inactive
64 | Cc1ccc(CNC(=O)C2c3ccccc3C(=O)N3CCc4ccccc4C23)o1 (stereo not given) | inactive
65 | CN1CCN(C(=O)c2ccc(N(C)S(=O)(=O)c3cccs3)cc2)CC1 | inactive
66 | Cc1ccc(CSC2=Nc3sccc3C3=NC(=O)CN23)cc1 | inactive
67 | COCC(=O)NCCc1nc2ccccc2[nH]1 | inactive
68 | COCCn1c(N2CCN(c3ccc(OC)cc3)CC2)nc2c1c(=O)[nH]c(=O)n2C | inactive
69 | CCCn1c(NC(=O)c2ccco2)nc2ccccc21 | inactive

Row | Compound | outcome
70 | CCn1c(=N)n(CC(=O)c2ccc(OC)cc2)c2ccccc21 | inactive
71 | CC(=O)c1sc(NC(=O)C2CCN(C(=O)c3ccccc3C)CC2)nc1-c1ccccc1 | inactive
72 | COc1ccc2oc(C(F)(F)C(F)(F)F)cc(=O)c2c1 | inactive
73 | O=C(CN1CCC(NC(=O)c2cccc(F)c2)CC1)NCc1ccccc1F | inactive
74 | CCN(CC)C(=O)CN1C(=O)C2(NC(=O)c3ccccc3N2)c2ccccc21 (stereo not given) | inactive
75 | Cc1ccc(OC(=O)COc2ccccc2)c(-n2nc3ccccc3n2)c1 | inactive
76 | O=C(NCc1ccncc1)c1ccc(Cn2cc(C(F)(F)F)ccc2=O)cc1 | inactive
77 | CCc1ccc(NS(=O)(=O)c2cccs2)cc1 | inactive
78 | CC(OC(=O)c1cccs1)C(=O)NCc1ccco1 (stereo not given) | inactive
79 | COc1cccc(-c2nnc(SCC(=O)OC(C)C)n2N)c1 | inactive
80 | O=C(c1ccco1)N(Cc1ccco1)c1ccc(O)cc1 | inactive
81 | O=C(c1ccco1)N(Cc1ccc([N+](=O)[O-])cc1)c1ccc(Cl)cc1 | inactive
82 | O=C(Cn1ncc(Cl)c(Cl)c1=O)c1ccc2c(c1)OCCO2 | inactive
83 | CCCCCCC(=O)N(O)C1CC(=O)N(c2ccc(Br)cc2)C1=O (stereo not given) | inactive
84 | Nc1nc(SCC(=O)OCc2ccccc2)[nH]c(=O)c1NC(=O)c1ccco1 | inactive
85 | O=S(=O)(N1CCCCC1)N1CCN(c2ccccc2F)CC1 | inactive
86 | CCNC(=O)CC1C(=O)N(c2ccc(C)cc2)C(=O)N1CCc1ccc(OC)c(OC)c1 (stereo not given) | inactive
87 | NS(=O)(=O)c1ccc(CCNC2CC(=O)N(Cc3ccccc3)C2=O)cc1 (stereo not given) | inactive
88 | COc1cc(N2C(=O)C=CC2=O)ccc1N1C(=O)C=CC1=O | inactive
89 | COc1ccc(CCN2C(=O)c3cccnc3C2=O)cc1OC | inactive
90 | O=C1CC(Nc2ccc(N3CCOCC3)cc2)C(=O)N1CCc1ccccc1 (stereo not given) | inactive
91 | COc1ccc(Nc2ncc(F)c(N3CCOCC3)n2)cc1 | inactive
92 | CN1CCN(/C=C(\C#N)S(=O)(=O)c2ccc(Cl)cc2)CC1 | inactive

Row | Compound | outcome
93 | S=C(NCc1ccccn1)Nc1ccc(Cl)c(Cl)c1 | inactive
94 | O=C(NCc1ccc(F)cc1)C1CCC(CNc2c(N3CCCCC3)c(=O)c2=O)CC1 (stereo not given) | inactive
95 | Cc1cc(C)cc(N(CC(=O)NCc2cccnc2)S(C)(=O)=O)c1 | inactive
96 | CCSc1nnc(NC(=O)c2cccc3ccccc23)s1 | inactive
97 | Cc1ccc(C(C)C)c(OCCN(C)C)c1 | inactive
98 | Cc1cc(C)cc(CC2CC(=O)N(c3ccc4c(c3)OCCO4)C2=O)c1 (stereo not given) | inactive
99 | COc1ccc(C2OC(=O)CC2C(=O)N2CCN(c3cc(Cl)ccc3C)CC2)cc1OC (stereo not given) | inactive
100 | CCOC(=O)C(C#N)(Cc1ccc2ccccc2n1)Cc1ccc2ccccc2n1 | inactive
101 | Cc1ccccc1NS(=O)(=O)c1ccc2[nH]cc(C(=O)N(C)Cc3ccco3)c(=O)c2c1 | inactive
102 | CC1CCCCN1CCCNC(=O)C1CCN(c2nc3ccccc3o2)CC1 (stereo not given) | inactive
103 | COc1ccccc1N1C(=O)CC(Sc2nccc(C)n2)C1=O (stereo not given) | inactive
104 | CCN(CC)c1ccc(NC(=O)c2ccco2)cc1 | inactive
105 | O=C1CC(NCc2ccco2)C(=O)N1CCc1ccccc1 (stereo not given) | inactive
106 | COc1ccccc1CNCC(=O)Nc1ccc(N2CCOCC2)cc1 | inactive
107 | O=C(Nc1ccc(COc2ccccc2)cc1)Oc1ccccc1N1CCOCC1 | inactive
108 | CCOc1ccc(Cl)cc1S(=O)(=O)N1CCN(c2ccc(F)cc2)CC1 | inactive
109 | O=C(CSc1ccc(Cl)cc1)c1ccco1 | inactive
110 | O=[N+]([O-])c1ccc(-c2c[nH]c(=S)[nH]2)cc1 | inactive
111 | CC1(C)OC(=O)C(=CNC(Cc2c[nH]c3ccccc23)C(=O)O)C(=O)O1 (stereo not given) | inactive
112 | CC(C)(C)c1ccc(OCC(=O)NCCN2CCCC2)cc1 | inactive
113 | Cc1ccc(S(=O)(=O)N2CCOCC2)cc1C(=O)Nc1nc2ccccc2[nH]1 | inactive
114 | CC(NC(=O)c1ccco1)C1CCCO1 (stereo not given) | inactive
115 | CC1(C)Cc2c(cnn2-c2ccccc2)C(NC(=O)CCCN2CCCCC2=O)C1 (stereo not given) | inactive
